About 79,000 compounds went through this panel and 15% of them were active in at least one assay; those are over-represented in the sample as a whole. Active and inactive are the calls of the source. Cut-off read from the data, not from the text of the source: active = growth inhibition above about 70%; inactive = the rest.
Experiments:
[1] = NCI Yeast Anticancer Drug Screen. Data for the rad52 strain (AID 147);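 note: 0% = growth of vehicle-treated control cultures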; details: S. cerevisiae rad52 mutant growth inhibition, stronger effect = higher value
How it was run: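 Genetically altered yeast (DNA damage repair defect) treated with compound; inhibition calculated relative to vehicle.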

[2] = NCI Yeast Anticancer Drug Screen. Data for the wt1 strain (AID 149);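 note: 0% = growth of vehicle-treated wt1 cultures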; details: S. cerevisiae wt1 strain (SPY 50644) growth inhibition, stronger effect = higher value
How it was run: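 The wt1 strain was treated with compounds, and growth was compared with vehicle-treated cultures to give inhibition.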

[3] = NCI Yeast Anticancer Drug Screen. Data for the rad50EPP+ strain (AID 151);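 note: 0% = growth of vehicle-treated control cultures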; details: S. cerevisiae rad50 mutant strain, stronger effect = higher value
How it was run: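 Strain rad50EPP+; compound exposure; % growth inhibition vs vehicle.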

[4] = NCI Yeast Anticancer Drug Screen. Data for the mgt1 strain (AID 153); details: S. cerevisiae mgt1 mutant growth inhibition, stronger effect = higher value
How it was run: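 Read-out: yeast growth inhibition vs vehicle control. Strain mgt1, drawn from a panel altered in DNA damage repair or cell cycle control.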

[5] = NCI Yeast Anticancer Drug Screen. Data for the rad50 strain (AID 155);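 note: 0% = growth of vehicle-only cultures of the same strain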; details: S. cerevisiae rad50 strain growth inhibition, stronger effect = higher value
How it was run: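 Cells are treated with compound, grown, and their growth is then scored against vehicle-only cultures of the same repair-deficient yeast strain.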

[6] = NCI Yeast Anticancer Drug Screen. Data for the mec2-1 strain (AID 157); details: S. cerevisiae mec2-1 strain, stronger effect = higher value
How it was run: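 Cells of the genetically defined mec2-1 yeast strain are incubated with test compound. Inhibition of growth is calculated against vehicle-treated controls.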

[7] = NCI Yeast Anticancer Drug Screen. Data for the rad14 strain (AID 159);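 note: 0% = growth of vehicle-treated control cultures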; details: S. cerevisiae rad14 strain growth inhibition, stronger effect = higher value
How it was run: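 Readout: yeast growth inhibition, referenced to vehicle-only cultures. Strain bears a defined alteration in DNA damage repair.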

[8] = NCI Yeast Anticancer Drug Screen. Data for the sgs1 mgt1 strain (AID 161);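 note: 0% = growth of cultures given vehicle only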; details: S. cerevisiae sgs1 mgt1 strain, stronger effect = higher value
How it was run: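 Test agents were incubated with a DNA-repair-mutant yeast strain. Growth was then read and compared against vehicle-treated controls.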

[9] = NCI Yeast Anticancer Drug Screen. Data for the CLN2oe strain (AID 163);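 note: 0% = growth of vehicle-only control cultures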; details: S. cerevisiae CLN2oe strain, stronger effect = higher value
How it was run: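 Strain altered in cell-cycle control, incubated with compound; growth compared to solvent-treated controls.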

[10] = NCI Yeast Anticancer Drug Screen. Data for the cln2 rad14 strain (AID 165);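 note: 0% = growth equal to vehicle treated cultures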; details: S. cerevisiae cln2 rad14 strain, stronger effect = higher value
How it was run: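 The screen exposed genetically defined yeast (cln2 rad14) to test compounds and scored growth inhibition relative to vehicle-treated controls.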

[11] = NCI Yeast Anticancer Drug Screen. Data for the bub3 strain (AID 167); details: S. cerevisiae bub3 mutant strain, stronger effect = higher value
How it was run: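 Part of a panel of yeast mutants defective in DNA damage repair or cell cycle regulation. Each strain is grown with compound, and inhibition is calculated relative to solvent-treated cultures.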

[12] = NCI Yeast Anticancer Drug Screen. Data for the wt2 strain (AID 169);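 note: 0% = growth of vehicle-treated yeast cultures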; details: S. cerevisiae wt2 strain growth inhibition, stronger effect = higher value
How it was run: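 Steps: yeast strain treated with compound; growth recorded; inhibition calculated relative to cultures given vehicle alone.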

[13] = NCI Yeast Anticancer Drug Screen. Data for the mlh1 strain (AID 171);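 note: 0% = growth of vehicle-treated control cultures of the same strain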; details: S. cerevisiae mlh1 strain growth inhibition, stronger effect = higher value
How it was run: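 Yeast screen: mutant strain plus compound, growth scored against vehicle control wells.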

[14] = NCI Yeast Anticancer Drug Screen. Data for the mlh1 rad18 strain (AID 175); details: S. cerevisiae mlh1 rad18 strain growth inhibition, stronger effect = higher value
How it was run: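 Compound-treated yeast growth, normalised to vehicle controls. Strain bears defined DNA repair mutations.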

[15] = NCI Yeast Anticancer Drug Screen. Data for the rad18 strain (AID 177); details: S. cerevisiae rad18 mutant growth inhibition, stronger effect = higher value
How it was run: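 Inhibition values reflect reduced yeast growth compared with vehicle-treated controls, using a strain engineered with a DNA damage repair defect.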

[16] = at 5.0 µM (retest, dose inferred, filed as 0.5)
[17] = at 50.0 µM (retest, dose inferred, filed as 5.0)

Measured: growth inhibition

CC(=O)OCC1OC2OC(=O)NC2C(OC(C)=O)C1OC(C)=O (stereo unspecified)
inactive: [1]; at 1.2 µM -3% | [1]; at 3.7 µM -1% | [1]; at 11.0 µM 0% | [1]; at 33.0 µM 1% | [1]; at 100.0 µM -3% | [2]; at 1.2 µM -3% | [2]; at 3.7 µM -3% | [2]; at 11.0 µM -2% | [2]; at 33.0 µM -2% | [2]; at 100.0 µM -1% | [3]; at 1.2 µM -4% | [3]; at 3.7 µM 0% | [3]; at 11.0 µM -1% | [3]; at 33.0 µM -5% | [3]; at 100.0 µM -8% | [4]; at 1.2 µM -1% | [4]; at 3.7 µM -1% | [4]; at 11.0 µM 1% | [4]; at 33.0 µM -4% | [4]; at 100.0 µM -35% | [5]; at 1.2 µM -5% | [5]; at 3.7 µM -1% | [5]; [16] 5% | [5]; at 11.0 µM 0% | [5]; at 33.0 µM -1% | [5]; [17] -1% | [5]; at 50.0 µM 5.15% | [5]; at 100.0 µM 0% | [6]; at 1.2 µM -2% | [6]; at 3.7 µM -2% | [6]; [16] -7% | [6]; at 11.0 µM -1% | [6]; at 33.0 µM -1% | [6]; [17] 3% | [6]; at 50.0 µM 10.9% | [6]; at 100.0 µM 0% | [7]; at 1.2 µM -2% | [7]; at 3.7 µM -1% | [7]; at 11.0 µM -3% | [7]; at 33.0 µM 2% | [7]; at 100.0 µM 2% | [8]; [16] 2% | [8]; [17] 15% | [8]; at 50.0 µM -17.1% | [9]; at 1.2 µM -3% | [9]; at 3.7 µM 2% | [9]; at 11.0 µM -1% | [9]; at 33.0 µM -4% | [9]; at 100.0 µM 0% | [10]; [16] -21% | [10]; [17] 44% | [10]; at 50.0 µM -15.3% | [11]; at 1.2 µM 13% | [11]; at 3.7 µM 2% | [11]; [16] 3% | [11]; at 11.0 µM -2% | [11]; at 33.0 µM 1% | [11]; [17] 3% | [11]; at 50.0 µM -9.2% | [11]; at 100.0 µM -4% | [12]; at 1.2 µM -3% | [12]; at 3.7 µM -3% | [12]; at 11.0 µM -3% | [12]; at 33.0 µM -4% | [12]; at 100.0 µM -1% | [13]; at 1.2 µM -2% | [13]; at 3.7 µM -3% | [13]; at 11.0 µM -2% | [13]; at 33.0 µM -1% | [13]; at 100.0 µM 0% | [14]; [16] -9% | [14]; [17] 5% | [14]; at 50.0 µM -7.3% | [15]; at 1.2 µM -3% | [15]; at 3.7 µM -1% | [15]; at 11.0 µM 0% | [15]; at 33.0 µM -3% | [15]; at 100.0 µM -2%

CCCC(=O)Oc1ccc(/C=N/NC(N)=S)nc1
active: [6]; [17] 89% | [6]; at 50.0 µM 75.2%
inactive: [1]; at 1.2 µM 5% | [1]; at 3.7 µM -9% | [1]; at 11.0 µM -1% | [1]; at 33.0 µM 8% | [1]; at 100.0 µM 4% | [2]; at 1.2 µM 1% | [2]; at 3.7 µM -19% | [2]; at 11.0 µM 1% | [2]; at 33.0 µM -19% | [2]; at 100.0 µM -24% | [3]; at 1.2 µM -3% | [3]; at 3.7 µM 7% | [3]; at 11.0 µM 0% | [3]; at 33.0 µM -11% | [3]; at 100.0 µM -9% | [4]; at 1.2 µM -1% | [4]; at 3.7 µM -5% | [4]; at 11.0 µM -2% | [4]; at 33.0 µM -6% | [4]; at 100.0 µM -14% | [5]; at 1.2 µM -9% | [5]; at 3.7 µM -16% | [5]; [16] -3% | [5]; at 11.0 µM -17% | [5]; at 33.0 µM -7% | [5]; [17] 14% | [5]; at 50.0 µM 15% | [5]; at 100.0 µM 4% | [6]; at 1.2 µM -3% | [6]; at 3.7 µM -2% | [6]; [16] -2% | [6]; at 11.0 µM -4% | [6]; at 33.0 µM -2% | [6]; at 100.0 µM 42% | [7]; at 1.2 µM 2% | [7]; at 3.7 µM 2% | [7]; at 11.0 µM -17% | [7]; at 33.0 µM -19% | [7]; at 100.0 µM -21% | [8]; [16] -1% | [8]; [17] 25% | [8]; at 50.0 µM 28.4% | [9]; at 1.2 µM -5% | [9]; at 3.7 µM -7% | [9]; at 11.0 µM -11% | [9]; at 33.0 µM -6% | [9]; at 100.0 µM -8% | [10]; [16] -3% | [10]; [17] 33% | [10]; at 50.0 µM 11.3% | [11]; at 1.2 µM -5% | [11]; at 3.7 µM -6% | [11]; [16] -4% | [11]; at 11.0 µM -9% | [11]; at 33.0 µM -20% | [11]; [17] -14% | [11]; at 50.0 µM 0.95% | [11]; at 100.0 µM -21% | [12]; at 1.2 µM -13% | [12]; at 3.7 µM -5% | [12]; at 11.0 µM -6% | [12]; at 33.0 µM 6% | [12]; at 100.0 µM 10% | [13]; at 1.2 µM -9% | [13]; at 3.7 µM -6% | [13]; at 11.0 µM -8% | [13]; at 33.0 µM -9% | [13]; at 100.0 µM -14% | [14]; [16] -4% | [14]; [17] 26% | [14]; at 50.0 µM 19.1% | [15]; at 1.2 µM -7% | [15]; at 3.7 µM 2% | [15]; at 11.0 µM -2% | [15]; at 33.0 µM -8% | [15]; at 100.0 µM -10%

O=c1[nH]c(-c2ccccc2)nc2c1sc1nc3ccccc3n12
inactive: [1]; at 1.2 µM -15% | [1]; at 3.7 µM -31% | [1]; at 11.0 µM -23% | [1]; at 33.0 µM -15% | [1]; at 100.0 µM -18% | [2]; at 1.2 µM -24% | [2]; at 3.7 µM -25% | [2]; at 11.0 µM -20% | [2]; at 33.0 µM -25% | [2]; at 100.0 µM -17% | [3]; at 1.2 µM -2% | [3]; at 3.7 µM -31% | [3]; at 11.0 µM -36% | [3]; at 33.0 µM -40% | [3]; at 100.0 µM -31% | [4]; at 1.2 µM -20% | [4]; at 3.7 µM -18% | [4]; at 11.0 µM -17% | [4]; at 33.0 µM -8% | [4]; at 100.0 µM -25% | [5]; at 1.2 µM 11% | [5]; at 3.7 µM 5% | [5]; [16] 8% | [5]; at 11.0 µM -8% | [5]; at 33.0 µM -13% | [5]; [17] 56% | [5]; at 50.0 µM 13.4% | [5]; at 100.0 µM -9% | [6]; at 1.2 µM -34% | [6]; at 3.7 µM -23%

— PubChem BioAssay (NCI)
